Here are results for 38 compounds from PubChem BioAssay (NCATS).

Structures are written as SMILES. Results filed as inconclusive are left out. Activity calls are given as the source filed them. Calls follow the shape of the dose curve; as a rule, active = well fitted curve in the direction sought with a large enough effect; inconclusive = small, poorly fitted or top-dose-only effect, or another doubt; inactive = no such curve, though single readings can be large; an effect the other way counts as inactive or inconclusive.

For experiment [1], the target named is Glutaminase kidney isoform, mitochondrial (Homo sapiens) (UniProt O94925). As to the kind of experiment: qHTS for Inhibitors of Glutaminase (GLS): LOPAC Validation (AID 624146). Also: nearly all actives have a fitted effect of over 60% in size. Also: potency is read from the fitted curve at half-maximal effect. The method in brief:
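Compounds were pin-transferred onto hKGA, after which L-glutamine (1 mM solution) and a detection mix of glutamate oxidase, HRP and Amplex Red were added. Initial and 30 min RT fluorescence reads were collected.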
On the technique in general: In qHTS, concentration-response curves come from the screen itself.

Experiment [2] can be described thus: qHTS of Trypanosoma Brucei Inhibitors: LOPAC Validation (AID 624147). The method in brief:
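In this concentration-response screen, enzyme-free wells defined baseline while DMSO plates tracked drift. Each reaction combined TbPYK, substrate, compound and 130 uM ADP for 45 min at room temperature. Kinase-Glo Plus luminescence gave the signal.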

In experiment [3] the target is Glucagon-like peptide 1 receptor (Homo sapiens) (UniProt P43220). As to the kind of experiment: qHTS of GLP-1 Receptor Agonists: LOPAC Validation (AID 624148).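 Also: higher luminescence signal means agonism.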 The method in brief:
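HEK293 cells stably co-expressing a cAMP-responsive luciferase reporter and a hypersensitive GLP-1R were plated 12 h at 37 °C and exposed to compounds for 4-6 hr at 37 °C, 5% CO2. Luminescence was read 12 min after adding detection reagent.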

The nature of experiment [4]: qHTS of Nrf2 Activators: LOPAC Validation (AID 624149). In short, it runs like this:
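Cells (AREc32_Fluc) are plated at 1000 per well in OPTI-MEM containing 5% FBS and left overnight. Compounds are pinned in and incubated 24 hr at 37 deg C, and firefly luciferase is detected with Steady-Glo.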

The nature of experiment [5]: HTS Assay for Allosteric Antagonists of the Human D2 Dopamine Receptor: Hit Validation in HTRF (AID 624455).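 Also: stable D1 dopamine receptor cell line scored for blocking the D1 response.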 In short, it runs like this: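 Inhibition of the D1-mediated response is measured by HTRF in cells that stably express the D1 dopamine receptor. Compounds reaching this step are hits from calcium-flux antagonism testing at EC80 dopamine in inducible Hek293 Trex D2 cells.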
For orientation: TR-FRET usually uses a lanthanide donor and a delayed reading to cut background.

Sequence of Glucagon-like peptide 1 receptor (Homo sapiens) (P43220 whole entry, looked up): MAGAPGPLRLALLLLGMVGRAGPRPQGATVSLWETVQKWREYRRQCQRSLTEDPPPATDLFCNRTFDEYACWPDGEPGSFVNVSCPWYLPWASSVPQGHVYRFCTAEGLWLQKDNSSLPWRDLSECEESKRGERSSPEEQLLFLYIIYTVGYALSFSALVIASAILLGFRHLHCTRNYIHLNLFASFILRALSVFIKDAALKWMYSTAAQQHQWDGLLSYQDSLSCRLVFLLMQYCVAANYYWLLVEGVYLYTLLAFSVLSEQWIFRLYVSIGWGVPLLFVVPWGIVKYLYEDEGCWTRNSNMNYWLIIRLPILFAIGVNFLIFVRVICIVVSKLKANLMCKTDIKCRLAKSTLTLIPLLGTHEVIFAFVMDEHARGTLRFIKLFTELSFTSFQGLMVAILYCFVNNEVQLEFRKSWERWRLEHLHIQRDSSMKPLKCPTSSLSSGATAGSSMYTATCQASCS
Sequence of Glutaminase kidney isoform, mitochondrial (Homo sapiens) (O94925 whole entry, looked up, canonical isoform): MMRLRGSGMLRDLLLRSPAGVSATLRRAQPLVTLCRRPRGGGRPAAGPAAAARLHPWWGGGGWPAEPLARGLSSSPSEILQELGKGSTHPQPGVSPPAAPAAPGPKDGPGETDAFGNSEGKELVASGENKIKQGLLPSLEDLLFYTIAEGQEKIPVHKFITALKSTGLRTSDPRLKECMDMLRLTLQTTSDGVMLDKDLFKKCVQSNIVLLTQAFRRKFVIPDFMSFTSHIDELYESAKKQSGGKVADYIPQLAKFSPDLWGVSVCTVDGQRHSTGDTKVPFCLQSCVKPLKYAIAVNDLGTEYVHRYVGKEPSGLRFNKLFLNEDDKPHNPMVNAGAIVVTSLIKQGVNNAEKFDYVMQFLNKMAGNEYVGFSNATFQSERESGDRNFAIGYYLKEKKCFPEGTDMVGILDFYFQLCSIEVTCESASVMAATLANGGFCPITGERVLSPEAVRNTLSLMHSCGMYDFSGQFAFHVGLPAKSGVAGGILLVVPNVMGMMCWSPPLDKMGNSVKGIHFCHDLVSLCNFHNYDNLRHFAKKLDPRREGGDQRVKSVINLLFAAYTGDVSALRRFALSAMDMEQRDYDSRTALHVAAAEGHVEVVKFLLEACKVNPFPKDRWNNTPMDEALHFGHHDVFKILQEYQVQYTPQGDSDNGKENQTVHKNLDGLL

On to `CCOC(=O)C1=C(C)NC(C)=C(C(=O)OC)C1c1cccc([N+](=O)[O-])c1` (stereo not given), for which, in experiment [1], the Potency entry was “inactive”. The result in experiment [2], in experiment [3] and in experiment [4] was inactive.

Take `CN1C[C@H](C(=O)N[C@]2(C)O[C@@]3(O)[C@@H]4CCCN4C(=O)[C@H](Cc4ccccc4)N3C2=O)C[C@@H]2c3cccc4[nH]cc(c34)C[C@H]21`: in experiment [1], the Potency result was “inactive”. For the same compound, the outcome in experiment [2], in experiment [3] and in experiment [4] was inactive.

Take `CCCCNc1c(C(=O)OCC)c(C)nc2c1cnn2CC`: the Potency entry in experiment [1] is “inactive”. Also, the compound was classed as inactive in experiment [2], in experiment [3] and in experiment [4].

In the case of `NC/C=C/C(=O)O`, the Potency entry in experiment [1] is “inactive”. Further, the result in experiment [2], in experiment [3] and in experiment [4] was inactive.

For `Cc1ccc(/C(=C\CN2CCCC2)c2ccccn2)cc1`, in experiment [1], the Potency result was “inactive”. Moreover, the outcome in experiment [2] and in experiment [3] was inactive.

Take `CCOC(=O)C1=C(C)NC(C)=C(C(=O)OC)C1c1cccc(Cl)c1Cl` (stereo not given): the Potency result in experiment [1] was “inactive”. The call in experiment [2], in experiment [3] and in experiment [4] was inactive.

Take `O=c1[nH]c(=O)n([C@H]2C[C@H](O)[C@@H](CO)O2)cc1Br`: the Potency result in experiment [1] was “inactive”. Further, the call in experiment [2], in experiment [3] and in experiment [4] was inactive.

For `NC(=O)N1c2ccccc2C=Cc2ccccc21`, the Potency result in experiment [1] and in experiment [5] was “inactive” throughout. In addition, the call in experiment [2], in experiment [3] and in experiment [4] was inactive.

As to `CC1=NS(=O)(=O)c2cc(Cl)ccc2N1`, the Potency entry in experiment [1] and in experiment [5] was “inactive” throughout. Further, the outcome in experiment [2], in experiment [3] and in experiment [4] was inactive.

In the case of `O=C(O)CCCCCCCC(=O)O`, the Potency result in experiment [1] is “inactive”. Also, the result in experiment [2], in experiment [3] and in experiment [4] was inactive.

With `COC(=O)[C@H]1[C@H]2C[C@@H]3c4[nH]c5cc(OC)ccc5c4CCN3C[C@H]2C[C@@H](OC(=O)c2cc(OC)c(OC)c(OC)c2)[C@@H]1OC`, the Potency in experiment [1] was 10 µM (active). In addition, the compound was called inactive in experiment [2], in experiment [3] and in experiment [4]. In addition, the Potency entry in experiment [5] is “inactive”.

On to `COc1cc(Cc2cnc(N)nc2N)cc(OC)c1OC`, for which the Potency entry in experiment [1] was “inactive”. Also, the compound was called inactive in experiment [2] and in experiment [3].

`CCN(CC)CCOCCOC(=O)C1(c2ccccc2)CCCC1`: the Potency entry in experiment [1] and in experiment [5] was “inactive” in each case. The compound was classed as inactive in experiment [2], in experiment [3] and in experiment [4].

Take `NC(N)=NC(=O)Cc1c(Cl)cccc1Cl`: the Potency entry in experiment [1] and in experiment [5] was “inactive” each time. Further, the outcome in experiment [2], in experiment [3] and in experiment [4] was inactive.

In the case of `OCCN1CCN(CCCN2c3ccccc3C=Cc3ccccc32)CC1`, the Potency result in experiment [1] and in experiment [5] was “inactive” each time. Further, the call in experiment [2], in experiment [3] and in experiment [4] was inactive.

As for `CCNC(=O)N1CCN(CCCC(c2ccc(F)cc2)c2ccc(F)cc2)CC1`, the Potency entry in experiment [1] and in experiment [5] was “inactive” each time. Moreover, the compound was classed as inactive in experiment [2], in experiment [3] and in experiment [4].

For the compound `C[N+](C)(C)CCCCCCCCCC[N+](C)(C)C`, the Potency entry in experiment [1] and in experiment [5] was “inactive” each time. Moreover, the result in experiment [2], in experiment [3] and in experiment [4] was inactive.

Turning to `CCN1CCC[C@H]1CNC(=O)c1c(O)c(Cl)cc(Cl)c1OC`, the Potency entry in experiment [1] and in experiment [5] was “inactive” each time. In addition, the compound was called inactive in experiment [2], in experiment [3] and in experiment [4].

For `COc1ccc([C@@H]2Sc3ccccc3N(CCN(C)C)C(=O)[C@@H]2OC(C)=O)cc1`, the Potency entry in experiment [1] is “inactive”. The compound was classed as inactive in experiment [2], in experiment [3] and in experiment [4].

On to `CCN(CC)CCCN(c1ccccc1)C1Cc2ccccc2C1`, for which the Potency result in experiment [1] was “inactive”. Moreover, the result in experiment [2], in experiment [3] and in experiment [4] was inactive.

Consider `CC(=O)OC(C)C[N+](C)(C)C` (stereo not given), for which the Potency result in experiment [1] and in experiment [5] was “inactive” each time. Further, the result in experiment [2], in experiment [3] and in experiment [4] was inactive.

Turning to `CCCN1C[C@H](CSC)C[C@@H]2c3cccc4[nH]cc(c34)C[C@H]21`, the Potency result in experiment [1] is “inactive”. Further, the compound was classed as inactive in experiment [2], in experiment [3] and in experiment [4].

Consider `COCCCC/C(=N\OCCN)c1ccc(C(F)(F)F)cc1`, for which the Potency entry in experiment [1] was “inactive”. Further, the call in experiment [2], in experiment [3] and in experiment [4] was inactive.

On to `COc1ccc(CCN(C)CCCC(C#N)(c2cc(OC)c(OC)c(OC)c2)C(C)C)cc1OC` (stereo not given), for which the Potency result in experiment [1] was “inactive”. Besides, the compound was called inactive in experiment [2], in experiment [3] and in experiment [4].

As to `COC(=O)C1=C(C)NC(C)=C(C(=O)OC(C)(C)CN(C)CCC(c2ccccc2)c2ccccc2)C1c1cccc([N+](=O)[O-])c1` (stereo not given), the Potency result in experiment [1] is “inactive”. Also, the outcome in experiment [2], in experiment [3] and in experiment [4] was inactive.

On to `C[N+](C)(C)CCOC(=O)CCC(=O)OCC[N+](C)(C)C`, for which the Potency entry in experiment [1] was “inactive”. In addition, the result in experiment [2], in experiment [3] and in experiment [4] was inactive.

On to `CCCN(CCC)CCc1cccc2c1CC(=O)N2`, for which, in experiment [1], the Potency entry is “inactive”. Also, the outcome in experiment [2], in experiment [3] and in experiment [4] was inactive.

`C[N+](C)(C)CCOC(N)=O`: the Potency result in experiment [1] was “inactive”. Moreover, the compound was called inactive in experiment [2], in experiment [3] and in experiment [4].

As for `CN1C(=O)CC[C@H]1c1cccnc1`, the Potency entry in experiment [1] was “inactive”. In addition, the call in experiment [2], in experiment [3] and in experiment [4] was inactive.

Turning to `CN(C)CC/C=C1\c2ccccc2COc2ccccc21`, the Potency entry in experiment [1] and in experiment [5] was “inactive” throughout. Also, the call in experiment [2], in experiment [3] and in experiment [4] was inactive.

In the case of `NCCCNCCSP(=O)(O)O`, the Potency result in experiment [1] is “inactive”. Besides, the call in experiment [2], in experiment [3] and in experiment [4] was inactive.

As for `CN(C)CC[C@@H](c1ccc(Br)cc1)c1ccccn1`, in experiment [1], the Potency entry was “inactive”. For the same compound, the compound was classed as inactive in experiment [2], in experiment [3] and in experiment [4].

Consider `CCCN(CCC)C(=O)C(CCC(=O)O)NC(=O)c1ccccc1` (stereo not given), for which, in experiment [1], the Potency result is “inactive”. Further, the result in experiment [2], in experiment [3] and in experiment [4] was inactive.

Consider `C[C@]12CCC(=O)C=C1CC[C@@H]1[C@@H]2C(=O)C[C@@]2(C)[C@H]1CC[C@]2(O)C(=O)CO`, for which the Potency entry in experiment [1] was “inactive”. The call in experiment [2], in experiment [3] and in experiment [4] was inactive.

As for `COCC(=O)O[C@]1(CCN(C)CCCc2nc3ccccc3[nH]2)CCc2cc(F)ccc2[C@@H]1C(C)C`, the Potency result in experiment [1] and in experiment [5] was “inactive” throughout. Moreover, the call in experiment [2], in experiment [3] and in experiment [4] was inactive.

In the case of `CCCNC(C)C(=O)Nc1ccccc1C` (stereo not given), the Potency result in experiment [1] and in experiment [5] was “inactive” each time. Moreover, the compound was called inactive in experiment [2], in experiment [3] and in experiment [4].

On to `CCN(CC)CCNC(=O)c1ccc(NC(C)=O)cc1`, for which the Potency entry in experiment [1] and in experiment [5] was “inactive” in each case. The compound was called inactive in experiment [2], in experiment [3] and in experiment [4].

On to `Nc1c2c(nc3ccccc13)CCCC2O` (stereo not given), for which the Potency result in experiment [1] and in experiment [5] was “inactive” throughout. Also, the compound was classed as inactive in experiment [2], in experiment [3] and in experiment [4].
